Measurements as given in PubChem BioAssay.
A number with no mark means an inactive call. The rule behind the calls is not given here.

Target: Pantothenate synthetase (Mycobacterium tuberculosis (strain ATCC 25618 / H37Rv)) (UniProt P9WIL5)
Assay: Coupled enzyme confirmation of inhibitors against recombinant Mtb PanC (AID 375);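 note: 0% = full reaction with vehicle and 100% = no enzyme background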
Settings: coupled enzyme assay; at 10 µM, active compounds read high

Chain of Pantothenate synthetase (Mycobacterium tuberculosis (strain ATCC 25618 / H37Rv)) (P9WIL5 whole entry, looked up): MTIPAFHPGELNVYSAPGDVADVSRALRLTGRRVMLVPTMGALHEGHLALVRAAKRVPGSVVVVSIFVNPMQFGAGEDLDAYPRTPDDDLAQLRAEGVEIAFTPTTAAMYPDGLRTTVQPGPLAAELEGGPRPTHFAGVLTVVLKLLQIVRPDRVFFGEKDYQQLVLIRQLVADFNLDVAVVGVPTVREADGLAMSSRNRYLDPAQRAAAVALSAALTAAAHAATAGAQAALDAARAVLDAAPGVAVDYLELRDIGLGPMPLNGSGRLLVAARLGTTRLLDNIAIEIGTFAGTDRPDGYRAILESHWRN

Question: For C=CCc1cccc2cc(C(=O)NCc3cccnc3)c(=O)oc12, which inhibition is on record?
Answer: Its inhibition is 1%.

Question: How did the inhibition turn out when CC(=O)N1CCN(C(=O)COc2ccc(Br)cc2)CC1 was run?
Answer: The inhibition was 0%.

Question: How did the inhibition turn out when COc1cc(OC)c(OC)cc1CN(C)CCc1ccccn1 was run?
Answer: Its inhibition is 3%.

Question: Which inhibition does the source give for CN(C)c1ccc(CNCCC2(O)CCOC(C)(C)C2)cc1 (centres undefined) here?
Answer: Its inhibition is 2%.

Question: With Cc1ccc(C(=O)Nc2ccc(Cl)cn2)cc1S(=O)(=O)N1CCOCC1 as the compound, how does the inhibition read?
Answer: Its inhibition is 0%.

Question: C=CCn1c(-c2ccccc2)c[nH]c1=S was tested. Which inhibition did it give?
Answer: Its inhibition is 0%.

Question: Which inhibition does the source give for O=C(c1cccc2c1C(=O)N(Cc1cccnc1)C2)N1CCN(c2ccccc2)CC1 here?
Answer: The inhibition was 8%.

Question: With COC(=O)c1cccc(NC(=O)NC2CCCN2S(=O)(=O)c2ccc(Cl)cc2)c1 (centres undefined) as the compound, how does the inhibition read?
Answer: Its inhibition is 16%.

Question: Which inhibition does the source give for Cc1cc2oc(=O)cc(C)c2c(=O)o1 here?
Answer: Its inhibition is 4%.

Question: Cc1nnc(NCCc2ccccc2)n(N)c1=O was tested. Which inhibition did it give?
Answer: The inhibition was 5%.

Question: For CCOC(=O)CCc1c(C)nc2cc(-c3ccc(F)cc3)[nH]n2c1=O, which inhibition is on record?
Answer: Its inhibition is 0%.

Question: COc1ccc(N2CCN(C(=O)CCNS(=O)(=O)c3ccc(Br)s3)CC2)cc1 was tested. Which inhibition did it give?
Answer: Its inhibition is 3%.

Question: CCOC(=O)c1ccccc1NC(=O)c1ccc2c(=O)n3c(nc2c1)CCCCC3 was tested. Which inhibition did it give?
Answer: Its inhibition is 0%.

Question: Which inhibition does the source give for O=C(CSc1nc2ccccc2o1)N1CCN(c2ccc(Cl)cc2)CC1 here?
Answer: Its inhibition is 0%.

Question: How did the inhibition turn out when CCc1nnc(NC(=O)c2ccc(S(=O)(=O)N(CC(C)C)CC(C)C)cc2)o1 was run?
Answer: Its inhibition is 0%.

Question: Which inhibition does the source give for COc1ccc(Cn2c(CCCO)nc3ccccc32)cc1OC here?
Answer: The inhibition was 0%.

Question: How did the inhibition turn out when S=c1[nH]nc(COc2ccccc2)n1C1CCCCC1 was run?
Answer: Its inhibition is 0%.

Question: How did the inhibition turn out when Cc1nc2ccccn2c1C(=O)NCCCN1CCOCC1 was run?
Answer: Its inhibition is 10%.

Question: O=C(Cn1ncc2c(=O)oc3ccccc3c21)Nc1nc2ccccc2s1 was tested. Which inhibition did it give?
Answer: The inhibition was 0%.
